From paper PMC7862700, “An all-to-all approach to the identification of sequence-specific readers for epigenetic DNA modifications on cytosine”

What was measured:
Assay in all cases: DAPPL (digital affinity profiling via proximity ligation, sequencing); 10 mM Tris-HCl pH 7.5, 50 mM NaCl, 1 mM DTT, 4% glycerol, room temperature, 30 min; GST-TFs on glutathione beads, 16-mer random dsDNA library, 0.1% formaldehyde crosslink after washing; high values mean tight binding
[1] = molecular target: T1, FLI1 (Homo sapiens, UniProt Q01543 1-452); settings: protein: recombinant; tags: N-terminal GST; dsDNA, one strand shown
T1 sequence: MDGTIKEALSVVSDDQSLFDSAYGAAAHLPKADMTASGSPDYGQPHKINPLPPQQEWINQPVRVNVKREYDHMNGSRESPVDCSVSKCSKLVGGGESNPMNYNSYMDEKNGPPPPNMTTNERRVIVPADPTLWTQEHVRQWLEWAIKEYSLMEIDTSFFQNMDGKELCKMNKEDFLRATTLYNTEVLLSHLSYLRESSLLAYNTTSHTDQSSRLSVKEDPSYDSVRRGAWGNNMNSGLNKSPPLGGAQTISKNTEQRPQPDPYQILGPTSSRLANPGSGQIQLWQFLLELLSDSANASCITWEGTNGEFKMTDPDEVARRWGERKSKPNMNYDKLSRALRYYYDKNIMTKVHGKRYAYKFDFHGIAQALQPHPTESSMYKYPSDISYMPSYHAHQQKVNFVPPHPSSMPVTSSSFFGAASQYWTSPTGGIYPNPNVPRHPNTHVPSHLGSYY
Method in brief: (§1)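 Binding signal is defined as a hexamer's read frequency for one factor over its frequency for the tag-only sample. To obtain reads, GST-fused human transcription factors were expressed in yeast, captured on glutathione beads, barcoded with DNA and pooled with that sample. Pools met 200 nmole of a 16-mer random double-stranded DNA library in Tris/NaCl/DTT/glycerol buffer for 30 min at room temperature before washing, 0.1% formaldehyde crosslinking, proximity ligation (BsaI/T4 ligase, 1 h, 37 °C), PCR and Illumina NextSeq500 sequencing.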

[2] = molecular target: T2, ELK1 (Homo sapiens, UniProt P19419 1-428); settings: protein: recombinant; tags: N-terminal GST; dsDNA, one strand shown
T2 sequence: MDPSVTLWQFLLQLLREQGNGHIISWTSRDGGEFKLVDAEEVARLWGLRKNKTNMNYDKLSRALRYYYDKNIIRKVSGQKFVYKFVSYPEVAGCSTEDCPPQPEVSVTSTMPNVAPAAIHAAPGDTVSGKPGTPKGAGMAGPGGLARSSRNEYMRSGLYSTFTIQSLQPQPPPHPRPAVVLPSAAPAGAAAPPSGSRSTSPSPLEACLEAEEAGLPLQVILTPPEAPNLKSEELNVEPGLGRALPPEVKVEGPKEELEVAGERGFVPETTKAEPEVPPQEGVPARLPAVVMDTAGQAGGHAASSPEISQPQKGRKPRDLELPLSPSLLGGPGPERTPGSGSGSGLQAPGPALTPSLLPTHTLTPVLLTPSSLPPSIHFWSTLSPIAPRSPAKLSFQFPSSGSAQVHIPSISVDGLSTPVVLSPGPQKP
Method in brief: as §1

[3] = molecular target: T3, GABPA (Homo sapiens, UniProt Q06546 1-454); settings: protein: recombinant; tags: N-terminal GST; dsDNA, one strand shown
T3 sequence: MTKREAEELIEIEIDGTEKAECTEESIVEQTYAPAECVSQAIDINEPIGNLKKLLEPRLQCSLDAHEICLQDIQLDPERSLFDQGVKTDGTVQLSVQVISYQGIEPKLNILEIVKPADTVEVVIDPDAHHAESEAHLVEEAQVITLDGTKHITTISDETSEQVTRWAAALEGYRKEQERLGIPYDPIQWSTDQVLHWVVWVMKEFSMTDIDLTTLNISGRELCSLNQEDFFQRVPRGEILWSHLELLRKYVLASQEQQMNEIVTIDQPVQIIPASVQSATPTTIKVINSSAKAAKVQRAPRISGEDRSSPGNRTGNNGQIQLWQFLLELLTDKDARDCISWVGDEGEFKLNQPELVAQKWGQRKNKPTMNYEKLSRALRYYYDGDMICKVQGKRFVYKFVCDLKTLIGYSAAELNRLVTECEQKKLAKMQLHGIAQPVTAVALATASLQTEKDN
Method in brief: as §1

[4] = molecular target: T4, ERG (Homo sapiens, UniProt P11308 1-479); settings: protein: recombinant; tags: N-terminal GST; dsDNA, one strand shown
T4 sequence: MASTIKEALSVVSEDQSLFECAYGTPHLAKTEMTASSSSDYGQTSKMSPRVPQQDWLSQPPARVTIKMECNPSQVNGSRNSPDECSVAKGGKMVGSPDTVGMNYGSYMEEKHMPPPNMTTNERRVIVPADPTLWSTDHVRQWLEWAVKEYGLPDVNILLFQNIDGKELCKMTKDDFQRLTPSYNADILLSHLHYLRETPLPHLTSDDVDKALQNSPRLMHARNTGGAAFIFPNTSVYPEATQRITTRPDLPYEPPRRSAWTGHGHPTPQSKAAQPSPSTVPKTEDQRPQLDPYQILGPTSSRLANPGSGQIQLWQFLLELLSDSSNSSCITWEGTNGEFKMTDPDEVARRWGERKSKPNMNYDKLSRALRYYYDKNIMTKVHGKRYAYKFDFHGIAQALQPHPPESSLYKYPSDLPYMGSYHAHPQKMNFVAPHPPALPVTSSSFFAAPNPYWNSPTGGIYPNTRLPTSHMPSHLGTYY
Method in brief: as §1

[5] = molecular target: ELF1 (Homo sapiens, UniProt P32519 1-619); settings: protein: recombinant; tags: N-terminal GST; dsDNA, one strand shown
Method in brief: as §1

[6] = molecular target: T5, EHF (Homo sapiens, UniProt Q9NZC4 1-300); settings: protein: recombinant; tags: N-terminal GST; dsDNA, one strand shown
T5 sequence: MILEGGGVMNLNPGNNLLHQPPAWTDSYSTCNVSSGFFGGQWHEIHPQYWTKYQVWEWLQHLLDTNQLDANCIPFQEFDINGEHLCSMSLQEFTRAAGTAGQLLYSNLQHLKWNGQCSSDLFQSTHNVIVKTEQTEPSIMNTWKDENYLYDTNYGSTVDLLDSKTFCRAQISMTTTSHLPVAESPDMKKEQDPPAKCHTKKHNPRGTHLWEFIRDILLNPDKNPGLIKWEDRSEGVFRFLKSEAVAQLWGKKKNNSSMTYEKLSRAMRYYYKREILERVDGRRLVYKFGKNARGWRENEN
Method in brief: as §1

[7] = molecular target: SPI1 (Homo sapiens, UniProt P17947 1-270); settings: protein: recombinant; tags: N-terminal GST; dsDNA, one strand shown
Method in brief: as §1

[8] = molecular target: SPIB (Homo sapiens, UniProt Q01892 1-262); settings: protein: recombinant; tags: N-terminal GST; dsDNA, one strand shown
Method in brief: as §1

[9] = molecular target: T6, ELK3 (Homo sapiens, UniProt P41970 1-407); settings: protein: recombinant; tags: N-terminal GST; dsDNA, one strand shown
T6 sequence: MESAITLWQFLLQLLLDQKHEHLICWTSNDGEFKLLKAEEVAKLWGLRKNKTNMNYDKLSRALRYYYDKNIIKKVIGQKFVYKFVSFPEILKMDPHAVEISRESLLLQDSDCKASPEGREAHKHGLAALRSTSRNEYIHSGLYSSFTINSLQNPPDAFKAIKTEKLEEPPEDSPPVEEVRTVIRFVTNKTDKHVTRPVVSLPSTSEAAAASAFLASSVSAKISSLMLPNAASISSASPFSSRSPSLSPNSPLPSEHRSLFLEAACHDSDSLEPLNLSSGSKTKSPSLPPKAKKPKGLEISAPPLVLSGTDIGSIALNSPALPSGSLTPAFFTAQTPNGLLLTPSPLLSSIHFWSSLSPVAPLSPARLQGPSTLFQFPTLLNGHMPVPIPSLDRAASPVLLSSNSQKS
Method in brief: as §1

[10] = molecular target: T7, FEV (Homo sapiens, UniProt Q99581 1-238); settings: protein: recombinant; tags: N-terminal GST; dsDNA, one strand shown
T7 sequence: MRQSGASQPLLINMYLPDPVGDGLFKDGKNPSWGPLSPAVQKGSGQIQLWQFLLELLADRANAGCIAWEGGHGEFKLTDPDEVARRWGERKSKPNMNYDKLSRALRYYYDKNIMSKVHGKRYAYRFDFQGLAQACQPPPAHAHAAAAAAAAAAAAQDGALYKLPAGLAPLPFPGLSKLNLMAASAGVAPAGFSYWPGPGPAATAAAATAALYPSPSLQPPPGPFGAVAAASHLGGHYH
Method in brief: as §1

[11] = molecular target: ETV5 (Homo sapiens, UniProt P41161 1-510); settings: protein: recombinant; tags: N-terminal GST; dsDNA, one strand shown
Method in brief: as §1

[12] = molecular target: HSF1 (Homo sapiens, UniProt Q00613 1-529); settings: protein: recombinant; tags: N-terminal GST; chain copies: 3; dsDNA, one strand shown
Method in brief: as §1

[13] = molecular target: T8, SPIC (Homo sapiens, UniProt Q8N5J4 1-248); settings: protein: recombinant; tags: N-terminal GST; dsDNA, one strand shown
T8 sequence: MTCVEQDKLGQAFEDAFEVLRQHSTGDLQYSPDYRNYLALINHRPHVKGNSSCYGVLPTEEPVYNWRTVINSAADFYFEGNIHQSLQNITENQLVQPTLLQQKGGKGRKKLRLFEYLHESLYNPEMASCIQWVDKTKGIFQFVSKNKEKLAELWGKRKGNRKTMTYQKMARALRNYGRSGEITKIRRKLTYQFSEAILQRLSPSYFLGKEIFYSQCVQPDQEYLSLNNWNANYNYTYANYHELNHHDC
Method in brief: as §1

[14] = molecular target: ELF4 (Homo sapiens, UniProt Q99607 1-663); settings: protein: recombinant; tags: N-terminal GST; dsDNA, one strand shown
Method in brief: as §1

[15] = molecular target: T9, ELK4 (Homo sapiens, UniProt P28324-2 1-405); settings: protein: recombinant; tags: N-terminal GST; dsDNA, one strand shown
T9 sequence: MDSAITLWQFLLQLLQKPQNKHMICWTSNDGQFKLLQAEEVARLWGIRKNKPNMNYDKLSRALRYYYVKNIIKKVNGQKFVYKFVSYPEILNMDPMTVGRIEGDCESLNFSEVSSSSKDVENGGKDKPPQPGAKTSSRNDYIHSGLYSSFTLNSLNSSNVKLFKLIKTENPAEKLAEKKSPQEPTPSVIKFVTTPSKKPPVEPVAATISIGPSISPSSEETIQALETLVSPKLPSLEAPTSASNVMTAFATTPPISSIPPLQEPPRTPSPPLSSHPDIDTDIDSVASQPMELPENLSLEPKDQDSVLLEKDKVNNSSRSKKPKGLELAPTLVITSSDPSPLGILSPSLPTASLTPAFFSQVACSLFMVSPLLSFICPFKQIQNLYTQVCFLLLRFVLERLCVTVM
Method in brief: as §1

[16] = molecular target: T10, ETV2 (Homo sapiens, UniProt O00321 1-342); settings: protein: recombinant; tags: N-terminal GST; dsDNA, one strand shown
T10 sequence: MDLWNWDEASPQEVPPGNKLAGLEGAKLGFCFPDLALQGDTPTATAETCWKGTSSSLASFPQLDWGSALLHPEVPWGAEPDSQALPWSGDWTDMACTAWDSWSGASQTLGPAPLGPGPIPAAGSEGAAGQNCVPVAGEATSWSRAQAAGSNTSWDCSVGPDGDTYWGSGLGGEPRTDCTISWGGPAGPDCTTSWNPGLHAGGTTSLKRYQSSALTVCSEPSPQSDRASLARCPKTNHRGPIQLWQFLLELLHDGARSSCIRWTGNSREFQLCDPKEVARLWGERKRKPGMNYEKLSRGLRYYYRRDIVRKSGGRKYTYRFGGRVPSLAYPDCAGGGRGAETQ
Method in brief: as §1

[17] = molecular target: T11, ELF3 (Homo sapiens, UniProt P78545 1-371); settings: protein: recombinant; tags: N-terminal GST; dsDNA, one strand shown
T11 sequence: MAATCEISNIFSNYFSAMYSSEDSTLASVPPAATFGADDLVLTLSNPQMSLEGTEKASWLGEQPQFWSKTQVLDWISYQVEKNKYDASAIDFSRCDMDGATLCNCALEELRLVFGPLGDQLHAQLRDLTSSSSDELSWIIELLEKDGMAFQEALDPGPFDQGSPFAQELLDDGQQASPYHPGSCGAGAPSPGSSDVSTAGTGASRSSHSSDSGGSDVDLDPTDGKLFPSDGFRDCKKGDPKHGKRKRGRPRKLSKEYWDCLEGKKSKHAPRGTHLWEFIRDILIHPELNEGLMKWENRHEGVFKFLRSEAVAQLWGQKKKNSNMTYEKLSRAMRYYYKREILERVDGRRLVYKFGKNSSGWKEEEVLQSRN
Method in brief: as §1

[18] = molecular target: CRX (Homo sapiens, UniProt O43186 1-299); settings: protein: recombinant; tags: N-terminal GST; dsDNA, one strand shown
Method in brief: as §1

[19] = molecular target: ETV1 (Homo sapiens, UniProt P50549 1-477); settings: protein: recombinant; tags: N-terminal GST; dsDNA, one strand shown
Method in brief: as §1

Sequence of CRX (O43186 whole entry): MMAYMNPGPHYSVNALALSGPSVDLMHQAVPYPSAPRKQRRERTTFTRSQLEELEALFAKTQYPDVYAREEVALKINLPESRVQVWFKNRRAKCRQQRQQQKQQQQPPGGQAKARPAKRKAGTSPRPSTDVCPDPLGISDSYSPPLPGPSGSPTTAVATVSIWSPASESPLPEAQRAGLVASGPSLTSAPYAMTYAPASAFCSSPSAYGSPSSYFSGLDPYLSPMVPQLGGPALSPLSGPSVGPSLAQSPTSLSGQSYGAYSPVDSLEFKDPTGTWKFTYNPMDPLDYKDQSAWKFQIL
Sequence of ELF1 (P32519 whole entry): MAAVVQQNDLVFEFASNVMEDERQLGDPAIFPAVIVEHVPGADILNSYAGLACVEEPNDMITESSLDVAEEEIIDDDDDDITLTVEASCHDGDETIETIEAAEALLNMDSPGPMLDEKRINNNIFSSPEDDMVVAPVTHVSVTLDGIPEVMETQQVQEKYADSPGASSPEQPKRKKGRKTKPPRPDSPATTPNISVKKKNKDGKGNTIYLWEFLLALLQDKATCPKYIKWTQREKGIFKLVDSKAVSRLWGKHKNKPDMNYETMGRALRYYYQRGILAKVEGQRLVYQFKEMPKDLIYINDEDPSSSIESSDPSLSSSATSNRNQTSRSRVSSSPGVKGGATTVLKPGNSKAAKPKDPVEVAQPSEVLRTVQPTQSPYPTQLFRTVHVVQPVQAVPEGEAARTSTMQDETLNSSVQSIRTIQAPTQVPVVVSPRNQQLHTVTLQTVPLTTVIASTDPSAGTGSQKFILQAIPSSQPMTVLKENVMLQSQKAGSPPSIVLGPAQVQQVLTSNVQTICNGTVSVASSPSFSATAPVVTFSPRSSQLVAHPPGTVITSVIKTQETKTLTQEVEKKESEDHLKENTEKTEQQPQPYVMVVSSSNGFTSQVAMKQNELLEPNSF
Sequence of SPIB (Q01892 whole entry): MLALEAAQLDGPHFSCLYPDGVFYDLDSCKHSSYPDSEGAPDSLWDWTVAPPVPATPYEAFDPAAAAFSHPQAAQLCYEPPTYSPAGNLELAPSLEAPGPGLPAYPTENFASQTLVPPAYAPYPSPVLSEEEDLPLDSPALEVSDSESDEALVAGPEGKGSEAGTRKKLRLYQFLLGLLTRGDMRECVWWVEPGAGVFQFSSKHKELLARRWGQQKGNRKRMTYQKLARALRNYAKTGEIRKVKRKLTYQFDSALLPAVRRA
Sequence of ETV5 (P41161 whole entry): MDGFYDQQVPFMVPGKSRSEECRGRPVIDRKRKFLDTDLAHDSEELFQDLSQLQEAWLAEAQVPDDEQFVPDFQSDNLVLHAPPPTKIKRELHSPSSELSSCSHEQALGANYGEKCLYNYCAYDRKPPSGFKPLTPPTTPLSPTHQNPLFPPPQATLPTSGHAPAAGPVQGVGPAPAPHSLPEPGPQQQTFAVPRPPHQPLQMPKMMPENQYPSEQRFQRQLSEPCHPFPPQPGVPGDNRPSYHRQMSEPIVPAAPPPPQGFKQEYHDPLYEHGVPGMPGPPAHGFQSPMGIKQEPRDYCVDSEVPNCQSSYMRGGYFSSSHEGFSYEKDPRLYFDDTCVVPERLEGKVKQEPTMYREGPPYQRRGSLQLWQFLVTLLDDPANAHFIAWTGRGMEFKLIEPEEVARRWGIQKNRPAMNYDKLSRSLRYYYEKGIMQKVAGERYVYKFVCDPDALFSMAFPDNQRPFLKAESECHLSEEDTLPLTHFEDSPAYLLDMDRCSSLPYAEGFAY
Sequence of ELF4 (Q99607 whole entry): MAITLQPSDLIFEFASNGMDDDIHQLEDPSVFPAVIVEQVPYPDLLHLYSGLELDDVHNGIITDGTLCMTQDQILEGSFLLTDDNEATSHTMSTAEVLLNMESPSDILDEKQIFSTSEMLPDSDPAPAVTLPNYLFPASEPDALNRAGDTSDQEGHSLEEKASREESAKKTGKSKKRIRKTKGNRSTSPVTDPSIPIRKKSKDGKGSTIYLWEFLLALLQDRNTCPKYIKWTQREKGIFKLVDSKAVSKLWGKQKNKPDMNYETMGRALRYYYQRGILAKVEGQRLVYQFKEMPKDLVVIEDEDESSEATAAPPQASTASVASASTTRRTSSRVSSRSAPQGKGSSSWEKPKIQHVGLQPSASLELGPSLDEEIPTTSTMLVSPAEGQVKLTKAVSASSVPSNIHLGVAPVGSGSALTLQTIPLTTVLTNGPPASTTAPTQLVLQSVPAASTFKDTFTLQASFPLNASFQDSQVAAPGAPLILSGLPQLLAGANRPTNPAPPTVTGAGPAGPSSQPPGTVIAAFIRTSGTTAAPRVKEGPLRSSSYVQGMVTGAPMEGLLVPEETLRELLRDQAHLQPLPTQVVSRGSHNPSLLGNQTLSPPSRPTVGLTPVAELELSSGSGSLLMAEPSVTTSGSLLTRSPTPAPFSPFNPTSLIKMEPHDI
Sequence of HSF1 (Q00613 whole entry): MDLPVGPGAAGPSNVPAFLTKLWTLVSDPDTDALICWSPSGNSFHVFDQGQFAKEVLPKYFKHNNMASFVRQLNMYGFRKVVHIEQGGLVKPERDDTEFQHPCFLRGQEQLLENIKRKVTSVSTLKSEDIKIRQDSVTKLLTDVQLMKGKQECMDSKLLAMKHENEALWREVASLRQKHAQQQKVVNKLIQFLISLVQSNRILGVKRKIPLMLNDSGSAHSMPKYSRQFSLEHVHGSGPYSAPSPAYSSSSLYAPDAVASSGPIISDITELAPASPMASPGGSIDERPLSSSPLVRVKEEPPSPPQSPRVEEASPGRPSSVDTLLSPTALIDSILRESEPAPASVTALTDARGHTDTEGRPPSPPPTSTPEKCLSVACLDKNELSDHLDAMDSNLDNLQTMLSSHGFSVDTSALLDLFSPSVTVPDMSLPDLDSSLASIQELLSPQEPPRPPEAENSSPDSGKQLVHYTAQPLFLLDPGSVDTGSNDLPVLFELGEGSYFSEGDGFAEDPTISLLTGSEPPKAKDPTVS
Sequence of ETV1 (P50549 whole entry): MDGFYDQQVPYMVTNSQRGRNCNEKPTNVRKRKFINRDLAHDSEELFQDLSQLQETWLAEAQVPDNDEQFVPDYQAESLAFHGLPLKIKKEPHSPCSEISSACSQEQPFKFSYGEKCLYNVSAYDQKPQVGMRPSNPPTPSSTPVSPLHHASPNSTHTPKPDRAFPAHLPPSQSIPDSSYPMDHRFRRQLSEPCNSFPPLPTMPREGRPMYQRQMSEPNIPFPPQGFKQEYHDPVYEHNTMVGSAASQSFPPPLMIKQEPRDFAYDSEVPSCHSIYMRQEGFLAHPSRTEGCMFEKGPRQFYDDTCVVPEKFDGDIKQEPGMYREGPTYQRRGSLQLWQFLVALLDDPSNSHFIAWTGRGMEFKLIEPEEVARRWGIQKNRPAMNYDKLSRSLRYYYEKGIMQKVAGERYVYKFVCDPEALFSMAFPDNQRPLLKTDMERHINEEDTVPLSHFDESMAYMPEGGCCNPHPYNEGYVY

CGCCTT
binding signal [1]: 1.45 fold enrichment (6-mer frequency, TF over GST control)
binding signal [2]: 1.43 fold enrichment (6-mer frequency, TF over GST control)
binding signal [3]: 1.45 fold enrichment (6-mer frequency, TF over GST control)
binding signal [4]: 1.44 fold enrichment (6-mer frequency, TF over GST control)
binding signal [5]: 1.44 fold enrichment (6-mer frequency, TF over GST control)
binding signal [6]: 1.34 fold enrichment (6-mer frequency, TF over GST control)
binding signal [7]: 1.35 fold enrichment (6-mer frequency, TF over GST control)
binding signal [8]: 1.43 fold enrichment (6-mer frequency, TF over GST control)
binding signal [9]: 1.46 fold enrichment (6-mer frequency, TF over GST control)
binding signal [10]: 1.39 fold enrichment (6-mer frequency, TF over GST control)
binding signal [11]: 1.37 fold enrichment (6-mer frequency, TF over GST control)
binding signal [12]: 1.32 fold enrichment (6-mer frequency, TF over GST control)
binding signal [13]: 1.47 fold enrichment (6-mer frequency, TF over GST control)
binding signal [14]: 1.54 fold enrichment (6-mer frequency, TF over GST control)
binding signal [15]: 1.52 fold enrichment (6-mer frequency, TF over GST control)
binding signal [16]: 1.64 fold enrichment (6-mer frequency, TF over GST control)
binding signal [17]: 1.26 fold enrichment (6-mer frequency, TF over GST control)
binding signal [18]: 1.38 fold enrichment (6-mer frequency, TF over GST control)
binding signal [19]: 1.38 fold enrichment (6-mer frequency, TF over GST control)
